# Screen size: about 420,000 compounds; about 64,000 (15%) were called active. Another 27% or so got no clear call; they are omitted. The list is a sample of the results. Where a call stands in place of a potency, no number is given. Values without a mark were called inactive. Calls come from the whole dose curve; as a rule, active = well fitted inhibition curve with a large enough effect; inconclusive = small, poorly fitted or top-dose-only effect; inactive = flat fitted curve, though single readings scatter.
# Experiment: qHTS for Inhibitors of human tyrosyl-DNA phosphodiesterase 1 (TDP1): qHTS in cells in absence of CPT; note: nearly all actives have a fitted effect of over 55% in size
# Conditions: DT40 Tdp1-/- hTDP1 cells, no CPT, ATP luminescence, 48 h; activity change, negative = growth inhibition: at 46.2 µM (top of the series)
# In short: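 No-CPT arm: Tdp1-/-;hTDP1 DT40 cells (400/well) plus compounds, incubated ≥48 hr at 37 °C. Readout CellTiter-Glo luminescence.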
# Potency is the fitted concentration of half-maximal effect.
Structure (SMILES),Potency,"activity change, negative = growth inhibition"
COc1ccc(CC(=O)NC(C)CCc2ccccc2)cc1 (configuration not stated),inactive,–
CCS(=O)(=O)Nc1ccc(C2=NN(C(C)=O)C(c3cccs3)C2)cc1 (configuration not stated),5.8 µM (active),–
COc1cc(OC)c(C(=S)N2CCCC2)cc1OC,inactive,–
Nc1cc(C(F)(F)F)ccc1N1CCOCC1,inactive,–
CCc1ccc(N(C(=O)c2csnn2)C(C(=O)NC2CCCCC2)c2ccncc2)cc1 (configuration not stated),inactive,–
O=C(O)CCN1C(=O)CC2(CCCCC2)C1=O,inactive,–
CC(C)NC(=O)N1CCCC2(CCN(C(=O)c3cccn3C)CC2)C1,inactive,–
COCCCn1c(C(=O)NC2CCCCC2)cc2c(=O)n3cccc(C)c3nc21,16.4 µM (active),–
O=C(CN1C(=O)NC2(CCc3ccccc32)C1=O)NC1CCCCC1 (configuration not stated),inactive,–
O=S(=O)(/C=C/c1ccccc1)NCCc1ccccn1,inactive,–
Cc1cccc(N2CC(C)Cn3c2nc2c3c(=O)n(CC(=O)OCc3ccccc3)c(=O)n2C)c1 (configuration not stated),13 µM (active),–
COc1ccccc1-c1cc2nc(C)c(CCC(=O)NC3CCCCC3)c(C)n2n1,inactive,–
CCOC(=O)N1CCN(C(=O)C2CCN(S(=O)(=O)c3cc(Cl)ccc3OCC)CC2)CC1,inactive,–
c1ccc2c(Nc3ccncc3)nc(-c3ccoc3)nc2c1,20.6 µM (active),–
CC1(C(=O)NCc2ccco2)Cc2c(-c3ccc4c(c3)OCO4)ccnc2O1 (configuration not stated),0.58 µM (active),–
COc1ccc(NC(=O)c2ccc3oc(=O)c(S(=O)(=O)c4ccc(F)cc4)cc3c2)c(OC)c1,inactive,–
CCC(=O)Nc1ccccc1C(=O)N1CCN(Cc2ccccc2)CC1,inactive,–
Cc1c(CCOC(=O)CC23CC4CC(CC(C)(C4)C2)C3)sc[n+]1Cc1ccc([N+](=O)[O-])cc1,18.4 µM (active),–
COc1ccc(-c2cn(-c3ccc(OC)cc3)c(=S)[nH]2)cc1,18.4 µM (active),–
COc1ccc(/C=C2\SC(=S)N(CCC(=O)Nc3cccc(C(=O)O)c3)C2=O)cc1OC,inactive,–
Cc1noc(C)c1S(=O)(=O)N(C)C[C@H]1OCCCC[C@@H](C)Oc2ccc(NC(=O)CCCN(C)C)cc2C(=O)N([C@H](C)CO)C[C@@H]1C,inactive,–
O=C(Nc1ccc2c(c1)OCCO2)C1c2ccccc2OCC(=O)N1Cc1ccccn1 (configuration not stated),inactive,–
O=C(O)Cc1sc(-c2ccccc2)nc1-c1cccs1,inactive,–

Structure (SMILES),Potency,"activity change, negative = growth inhibition"
COc1cccc(NC(=S)NCc2ccco2)c1,inactive,–
CC(C)(C)c1ccc(C(=O)Nc2ccc3c(c2)CCCN3C(=O)c2cccs2)cc1,5.8 µM (active),–
Cc1noc(C)c1C(=O)NCC1COc2ccccc2O1 (configuration not stated),inactive,–
Cc1c(NC(=O)CSc2nnc(-c3cccnc3)n2N)c(=O)n(-c2ccccc2)n1C,inactive,–
CNCCCOc1cc2nc(N3CCCN(C)CC3)nc(NC3CCN(C)CC3)c2cc1OC,inactive,–
Cc1ccc(S(=O)(=O)N(C)C)cc1NC(=O)COC(=O)C1COc2ccccc2O1 (configuration not stated),inactive,–
O=S(=O)(c1ccc(NC(=S)NN=C(C2CC2)C2CC2)cc1)N1CCOCC1,inactive,–
COc1cccc(OC)c1C(=O)OCC(=O)/C(C#N)=C(\C)N,inactive,–
Cc1ccc(C)c(NC(=O)c2ccc3nccnc3c2)c1,inactive,–
COCCCNC(=O)Cc1ccc(-n2c(C)nc3cccnc32)cc1,inactive,–
CC1CCCN(c2cc3c(cc2F)c(=O)c(S(=O)(=O)c2cccc(Cl)c2)cn3Cc2ccccc2)C1 (configuration not stated),inactive,–
Cc1nccn1-c1ccc(NC(=O)[C@H]2O[C@@H](n3ccc(=O)[nH]c3=O)[C@H](O)[C@@H]2O)cc1,inactive,–
CCOc1ccc(C(C)=O)cc1COC(=O)CN1C(=O)NC2(CCCC2)C1=O,inactive,–
COc1ccc(C(=O)NNS(=O)(=O)c2ccc(C)cc2)cc1,inactive,–
O=C(O)c1ccc(/C=N/Nc2nc(N3CCCCC3)nc(N3CCCCC3)n2)cc1,inactive,–
COc1ccc(Cn2c(=O)c3oc4ccccc4c3n(CC(=O)Nc3ccc(F)cc3F)c2=O)cc1,inactive,–
CNC(=S)NNC(=O)c1ccc(N(C)C)cc1,inactive,–
O=C(CN1C(=O)NC2(CCCC2)C1=O)Nc1cc(C(F)(F)F)ccc1N1CCOCC1,inactive,–
O=C1CC(=O)Nc2cc(S(=O)(=O)N3CCN(c4cccc(C(F)(F)F)c4)CC3)ccc2N1,inactive,–
CSc1c(SCc2ccccc2)cnn(Cc2ccccc2)c1=O,inactive,–
O=S(=O)(NCCNS(=O)(=O)c1ccccc1)c1ccccc1,inactive,–
CCCc1ccc(C(=O)[C@@H]2[C@@H](C(C)=O)N3c4ccc(F)cc4C=C[C@@H]3[C@@]23C(=O)Nc2ccccc23)cc1,18.4 µM (active),–
Cc1ccccc1Cn1nc(C)c(NC(=O)C(F)(F)F)c1C,inactive,–

Structure (SMILES),Potency,"activity change, negative = growth inhibition"
O=C1NC(=O)C(CCc2ccccc2)(c2ccccc2)N1 (configuration not stated),inactive,–
CN(CCC1CCOCC1)C(=O)CC1C(=O)NCCN1Cc1cccc(F)c1 (configuration not stated),inactive,–
CNC(=O)/C(C#N)=C/c1c(F)cccc1Cl,9.2 µM (active),–
COc1ccccc1C(=O)COC(=O)CNS(=O)(=O)c1ccc(NC(C)=O)cc1,inactive,–
Cc1cc(C)nc(NC(=O)c2cccc([N+](=O)[O-])c2)c1,inactive,–
COC(=O)[C@@]12C[C@@H](CC(=O)N3CCCCC3)C(=O)N(Cc3ccc4c(c3)OCO4)C1=CCC(C)(C)C2,20.6 µM (active),–
O=C(Nc1ccc2nc(SCC(=O)N3CCc4ccccc43)sc2c1)c1ccccc1F,inactive,–
COc1ccc(C23NCCN2C(=O)c2ccccc23)cc1 (configuration not stated),inactive,–
COc1cc2c(cc1OC)C(c1ccc(C)o1)CC(=O)N2 (configuration not stated),inactive,–
O=C(CCS(=O)(=O)Cc1ccccc1F)NCCCN1CCCCC1,inactive,–
CC1C/C(=N/NC(=O)c2cccs2)CC(C)(C)C1 (configuration not stated),inactive,–
Cc1ccc(S(=O)(=O)NC(C(=O)N2CCOCCOCCOCCOCC2)c2ccccc2)cc1 (configuration not stated),inactive,–
CC(C)C(=O)N1CC(=O)Nc2ccc(F)cc2C1c1ccc(F)cc1 (configuration not stated),inactive,–
O=C(CSc1ccc2nnc(-c3ccccc3)n2n1)N1CCCc2ccccc21,inactive,–
C/C=C(\C)C(=O)OC1C(OC(=O)C2(C)OC2C)c2cc3ccc(=O)oc3cc2OC1(C)C (configuration not stated),–,-10.9% [at 9.04 µM]
CC1=CC(C)(C)NC(=S)N1NC(=O)c1ccccc1Cl,inactive,–
CCCn1c2ccccc2c2cnn(CC(=O)NCCCN3CCCCC3CC)c(=O)c21 (configuration not stated),inactive,–
C=C(C)c1cccc(C(C)(C)NC(=O)NCCN(CC)CC)c1,inactive,–
O=C(O)Cc1ccc(NC(=O)Nc2cccc3ccccc23)cc1,inactive,–
Cc1ccc(C(=O)N/C(=C/c2cccnc2)C(=O)O)cc1,inactive,–
Cc1cc(C(=O)NC2CCCc3c2cnn3-c2cccc(C)c2C)c(C)o1 (configuration not stated),8.2 µM (active),–
